Results on 14 molecules are retold here after PubChem BioAssay.

The test system of assay [1] is TRPC4 beta (transient receptor potential cation channel C4), mouse. Kind of assay: activators of mouse TRPC4 channel, confirmation, cell-based, Fluo4 calcium, HEK293 TRPC4beta/mu-opioid, duplicates, 10 µM (AID 2426;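 active = fluorescence ratio normalized to control raised more than 50% in primary screen plus both repeat runs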). Particulars: Fluo4 calcium fluorescence, at 10 µM; active compounds read high.
Assay [2] deals with transient receptor potential cation channel C4 beta (TRPC4), mouse. Kind of assay: activators of mouse TRPC4 channel, confirmation, cell-based, second round, Fluo4, HEK293 TRPC4beta/mu-opioid, 1 µM (AID 2461;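 active = primary screen active and over 50% activation in each of two duplicate runs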). Conditions: Fluo4 calcium fluorescence, at 1 µM; active compounds read high.
Assay [3] concerns TRPC4 (transient receptor potential cation channel C4 beta), mouse. Put plainly: positive allosteric modulators of mouse TRPC4, confirmation, cell-based, second round, Fluo-4, HEK293 TRPC4beta/mu-opioid, 1 µM (AID 2554;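 active = primary screen hit whose fluorescence ratio, in both repeats, exceeds the weak agonist control mean by 3 SD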). Conditions: DAMGO EC20, Fluo-4 calcium flux, at 1 µM; active compounds read high.
In assay [4] the test system is TRPC4 beta (transient receptor potential cation channel C4), mouse. Put plainly: positive allosteric modulators of mouse TRPC4, confirmation, cell-based, Fluo-4, HEK293 TRPC4beta/mu-opioid (AID 2555). Particulars: DAMGO EC20, Fluo-4 calcium flux, at 10 µM; active compounds read high.
Assay [5] addresses Short transient receptor potential channel 4 (Mus musculus) (UniProt Q9QUQ5). Kind of assay: inhibitors of mouse TRPC4 channel, confirmation, cell-based, Fluo4, HEK293 TRPC4beta/mu-opioid (AID 2636;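 active = calcium signal cut by more than 3 SD below the full-agonist control yet still positive, in both repeats and the earlier primary screen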). Particulars: DAMGO, Fluo4 calcium flux, at 10 µM; active compounds read high.
For assay [6] the target is unchanged. Kind of assay: inhibitors of mouse TRPC4 channel, confirmation, cell-based, second round, Fluo4, HEK293 TRPC4beta/mu-opioid, 1 µM (AID 2637;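 active = calcium signal ratio cut to more than 3 SD under the fully stimulated control mean yet still positive, in both repeats and the primary screen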;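 for inhibition: percent of integrated ratio relative to wells lacking test compound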). Conditions: Fluo4 calcium flux, DAMGO, at 1 µM; active compounds read high. For orientation: Calcium assays in cells follow changes in intracellular calcium, usually with a dye or a luminescent sensor.
The target is the same in assay [7]. Kind of assay: mouse TRPC4 channel activators, dose response, cell-based, HEK293 TRPC4/mu-opioid, Fluo-4 calcium (AID 434937;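 active = primary screen activator hit with a dose response curve and TRPC4 channel activation at any tested dose; inactive = no activation, no dose response, or not a primary hit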).
The target is the same in assay [8]. Kind of assay: TRPC4 positive allosteric modulators, dose response, cell-based, HEK293 TRPC4/mu-opioid, Fluo-4 calcium, EC20 DAMGO (AID 434941;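 active = earlier screen potentiator hit that boosts the TRPC4 ion channel at some dose, with a dose response; inactive = no potentiation, no dose response, or not a prior hit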;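 note: calcium entry triggered by an EC20 dose of DAMGO at the co-expressed mu-opioid receptor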).
Assay [9] deals with Short transient receptor potential channel 6 (Mus musculus) (UniProt Q61143). Kind of assay: inhibition of mouse TRPC6 channel, confirmation, selectivity assay for TRPC4 inhibitor project, cell-based, HEK293, membrane potential dye, duplicate (AID 434948;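 active = active in primary screen and both duplicates, each dropping signal beyond three positive-control SD with fluorescence still positive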). Particulars: HEK293 TRPC6, membrane potential dye fluorescence, at 10 µM, stimulated with maximal-effect acetylcholine; active compounds read high.
Sequence of Short transient receptor potential channel 6 (Mus musculus) (Q61143 whole entry, looked up): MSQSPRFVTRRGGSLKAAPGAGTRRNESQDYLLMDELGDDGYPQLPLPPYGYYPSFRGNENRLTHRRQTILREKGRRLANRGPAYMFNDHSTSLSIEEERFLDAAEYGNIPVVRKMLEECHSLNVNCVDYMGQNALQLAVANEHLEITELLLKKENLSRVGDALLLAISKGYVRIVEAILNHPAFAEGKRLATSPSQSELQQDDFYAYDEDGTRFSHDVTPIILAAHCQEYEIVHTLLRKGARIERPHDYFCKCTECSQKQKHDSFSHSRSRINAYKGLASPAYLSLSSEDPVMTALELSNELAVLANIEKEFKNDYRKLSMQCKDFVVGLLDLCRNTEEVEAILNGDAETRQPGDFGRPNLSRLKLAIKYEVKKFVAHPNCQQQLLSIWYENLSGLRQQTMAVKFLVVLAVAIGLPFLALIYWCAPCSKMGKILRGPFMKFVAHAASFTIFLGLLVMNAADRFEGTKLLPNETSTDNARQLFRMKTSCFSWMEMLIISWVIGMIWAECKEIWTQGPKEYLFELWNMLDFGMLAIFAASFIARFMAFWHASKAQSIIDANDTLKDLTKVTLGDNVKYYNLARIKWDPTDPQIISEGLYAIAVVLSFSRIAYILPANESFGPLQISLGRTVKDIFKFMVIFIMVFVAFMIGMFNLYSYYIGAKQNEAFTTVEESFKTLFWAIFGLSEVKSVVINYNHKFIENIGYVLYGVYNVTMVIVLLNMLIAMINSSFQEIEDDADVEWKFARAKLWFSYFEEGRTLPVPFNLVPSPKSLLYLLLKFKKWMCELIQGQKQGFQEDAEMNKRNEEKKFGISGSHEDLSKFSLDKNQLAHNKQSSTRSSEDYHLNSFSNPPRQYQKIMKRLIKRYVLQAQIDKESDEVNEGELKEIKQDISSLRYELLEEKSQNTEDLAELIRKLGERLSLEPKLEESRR

Assay [10] shares this target. Kind of assay: activation of mouse TRPC6 channel, confirmation, selectivity assay for TRPC4 activator project, cell-based, HEK293, membrane potential dye, duplicate (AID 434950;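 active = membrane potential signal rise above negative control mean plus 3 SD in both duplicates, also active in the earlier TRPC4 screen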). Particulars: HEK293 TRPC6, membrane potential fluorescence, at 10 µM; active compounds read high.
The target is the same in assay [11]. Kind of assay: TRPC6 potentiation by TRPC4 potentiator hits, confirmation, selectivity assay for TRPC4 potentiator project, HEK293 cells, membrane potential dye, duplicate (AID 434952;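 active = compound raising the membrane signal above positive-control mean plus 3 SD in both repeats, and a primary screen hit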). Conditions: HEK293 TRPC6, membrane potential dye fluorescence, at 10 µM, maximal acetylcholine added after compound; active compounds read high.
The target in assay [12] is Short transient receptor potential channel 4 (Mus musculus) (UniProt Q9QUQ5). Kind of assay: calcium flux activators in TRPC4/5HT1a cells, counter-screen for TRPC4 activator project, cell-based, second counter screen, HEK293 TRPC4/5HT1a, Fluo-4 (AID 434977;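 active = calcium signal rise above buffer-control mean plus 5 SD in both duplicates, and also a hit in the primary screen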). Conditions: Fluo-4 calcium flux, at 10 µM; active compounds read high.
Sequence of Short transient receptor potential channel 4 (Mus musculus) (Q9QUQ5 whole entry, looked up): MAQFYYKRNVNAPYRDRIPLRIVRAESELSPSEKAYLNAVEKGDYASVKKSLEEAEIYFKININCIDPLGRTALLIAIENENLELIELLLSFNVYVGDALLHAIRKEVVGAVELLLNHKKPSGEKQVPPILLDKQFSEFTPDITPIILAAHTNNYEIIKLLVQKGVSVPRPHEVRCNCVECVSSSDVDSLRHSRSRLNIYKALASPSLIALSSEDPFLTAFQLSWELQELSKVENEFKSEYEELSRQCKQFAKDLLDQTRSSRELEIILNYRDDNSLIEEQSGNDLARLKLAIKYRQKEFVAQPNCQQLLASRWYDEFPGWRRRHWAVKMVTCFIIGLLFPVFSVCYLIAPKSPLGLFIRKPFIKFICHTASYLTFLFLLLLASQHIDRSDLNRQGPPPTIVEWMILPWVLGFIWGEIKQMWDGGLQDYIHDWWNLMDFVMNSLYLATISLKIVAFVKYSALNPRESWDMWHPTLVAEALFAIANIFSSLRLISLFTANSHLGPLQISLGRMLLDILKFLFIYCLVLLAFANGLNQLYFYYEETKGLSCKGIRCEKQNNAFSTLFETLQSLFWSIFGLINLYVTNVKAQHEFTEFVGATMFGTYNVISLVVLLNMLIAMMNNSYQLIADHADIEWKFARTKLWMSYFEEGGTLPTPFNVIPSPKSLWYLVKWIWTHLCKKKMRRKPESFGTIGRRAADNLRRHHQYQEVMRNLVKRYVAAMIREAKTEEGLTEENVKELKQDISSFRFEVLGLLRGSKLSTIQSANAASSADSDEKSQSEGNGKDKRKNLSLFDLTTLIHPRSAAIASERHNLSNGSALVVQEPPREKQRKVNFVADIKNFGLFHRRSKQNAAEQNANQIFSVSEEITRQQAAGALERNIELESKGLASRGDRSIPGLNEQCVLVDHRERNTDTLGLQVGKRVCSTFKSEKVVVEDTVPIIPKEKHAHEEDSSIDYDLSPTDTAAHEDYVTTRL
Assay [13] can be described thus: calcium flux inhibitors in TRPC4/5HT1a cells, confirmation, counter-screen for TRPC4 inhibitor project, cell-based, second counter screen, HEK293 TRPC4/5HT1a, Fluo-4 (AID 434978;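 active = primary screen active whose calcium signal fell more than 3 SD beyond the full-serotonin control mean in both duplicate plates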;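 for outcome: serotonin given first at submaximal then at maximal dose after compound preincubation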). Particulars: Fluo-4 calcium flux, at 10 µM, serotonin added to trigger calcium flux; active compounds read high.
Assay [14] has as its system TRPC4 (mouse), co-expressed with 5HT1a in HEK293. Put plainly: calcium flux potentiators in TRPC4/5HT1a cells, confirmation, counter-screen for TRPC4 potentiator project, cell-based, second counter screen, HEK293 TRPC4/5HT1a, Fluo-4 (AID 434979;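 active = signal rise over 3 SD above mean of control wells given weak agonist, in both repeats and first screen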). Conditions: Fluo-4 calcium flux, at 10 µM, serotonin added at its EC20 dose; active compounds read high.
Assay [15] is described as follows: calcium flux activation in mu-opioid HEK293 cells, confirmation, counter-screen for TRPC4 activator project, cell-based, HEK293 mu-opioid receptor line (AID 449723;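 active = hit in primary screen, with calcium signal over 5 SD above buffer well mean in both duplicates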;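 note: counter screen cells carry the mu-opioid receptor alone and lack TRPC4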). Particulars: Fluo-4 calcium fluorescence, at 10 µM; active compounds read high.
Assay [16] is described as follows: calcium flux enhancement in mu-opioid HEK293 cells, confirmation, counter-screen for TRPC4 allosteric potentiator project, cell-based, HEK293 mu-opioid receptor line (AID 449724;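 active = calcium signal rise more than 3 SD above the low-dose agonist control mean, in both duplicate plates and the primary screen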;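 note: HEK293 cells carrying mu-opioid receptor only with no TRPC4 channel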). Conditions: Fluo-4 calcium flux, at 10 µM, compound added before EC20 DAMGO stimulus; active compounds read high.

For some assays here: Results with a measured potency or affinity are listed apart. Active and inactive are the calls of the source.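 Rule for the calls, unless noted: active = primary screen hit whose calcium fluorescence ratio, in both repeats, exceeds the weak agonist control mean by 3 SD; inactive = the rest.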

In the case of `CCCCCN1C2=NCCN2c2ccccc21`, the outcome in assay [1], in assay [2], in assay [3], in [4], in assay [7] and in [8] was inactive. For the same molecule, the call in [9], in assay [10], in assay [11], in assay [12], in assay [14] and in [15] was inactive. Further, the outcome in assay [16] was inactive. The inhibition – broadly, how much of the control response was suppressed – in [5] was 94% (active); in [6], 70% (active); in assay [13], 25.1% (active).

For `Fc1cccc(Nc2c3c(nc4ccccc24)CCC3)c1`, the outcome in assay [1], in assay [2], in assay [3], in assay [4], in assay [6] and in [7] was inactive. The result in assay [8], in assay [9], in assay [10], in assay [11], in [12] and in assay [14] was inactive. For the same molecule, the outcome in assay [15] and in assay [16] was inactive. The inhibition in assay [5] is 96% (active); in [13] it was 14.9% (active).

With `CSc1nsc(NC(=O)Cc2ccccc2)n1`, the outcome in [1], in [2], in assay [3], in [4], in assay [6] and in [7] was inactive. Further, the result in assay [8], in assay [9], in assay [10], in assay [11], in assay [12] and in [13] was inactive. Besides, the outcome in assay [14], in assay [15] and in assay [16] was inactive. In assay [5], the inhibition was 93% (active).

In the case of `Nc1cc(=O)nc(SCC(=O)N2CCN(c3ccccc3)CC2)n1-c1ccc(F)cc1`, the result in assay [1], in assay [2], in assay [3], in [4], in assay [7] and in assay [8] was inactive. Further, the result in assay [9], in assay [10], in assay [11], in assay [12], in assay [14] and in assay [15] was inactive. Further, the result in assay [16] was inactive. Besides, the results for the inhibition in assay [5], in [6] and in assay [13] were 95% (active), 45% (active) and 43.7% (active), respectively.

Turning to `CCOc1ccc2ccccc2c1CNCCc1ccc(S(N)(=O)=O)cc1`, the result in [1], in [2], in assay [3], in assay [4], in assay [6] and in assay [7] was inactive. The result in [8], in [9], in assay [10], in assay [11], in assay [12] and in assay [14] was inactive. In addition, the result in [15] and in [16] was inactive. In addition, the values for the inhibition in assay [5] and in [13] were 92% (active) and 35.5% (active), respectively.

Regarding `COCCn1c(SCC(=O)c2ccccc2)nc2ccccc2c1=O`, the outcome in assay [1], in assay [2], in assay [3], in assay [4], in assay [7] and in assay [8] was inactive. Besides, the result in [9], in assay [10], in [11], in assay [12], in assay [14] and in assay [15] was inactive. Besides, in [16], the outcome was inactive. Besides, the inhibition was 91% (active) in assay [5], 48% (active) in assay [6] and 20.4% (active) in assay [13].

`COc1cccc(/C=C2\SC(=S)N(NS(=O)(=O)c3ccc(C)cc3)C2=O)c1OC`: the result in assay [1], in [2], in assay [3], in [4], in [6] and in [7] was inactive. The outcome in assay [8], in assay [9], in assay [10], in assay [11], in assay [12] and in assay [14] was inactive. Besides, the outcome in [15] and in assay [16] was inactive. In addition, the inhibition in assay [5] was 95% (active); in assay [13], 4.07% (active).

As to `Cc1ccc(/C=C2\SC(=S)N(C(Cc3ccccc3)C(=O)O)C2=O)cc1` (centres undefined), the result in assay [1], in assay [2], in [3], in assay [4], in [5] and in assay [6] was inactive. Moreover, the outcome in [7], in [8], in assay [9], in assay [10], in assay [11] and in assay [12] was inactive. Also, the result in assay [14], in assay [15] and in assay [16] was inactive. Further, in [13], the inhibition is 18.3% (active).

As to `COc1nc(N=C(N)N)nc2ccc(C)cc12`, the result in assay [1], in assay [2], in assay [3], in [4], in assay [6] and in assay [7] was inactive. Further, the outcome in assay [8], in assay [10], in assay [11], in assay [12], in assay [14] and in [15] was inactive. For the same molecule, the result in [16] was inactive. Also, the inhibition was 96% (active) in assay [5], 46.5% (active) in assay [9] and 21.1% (active) in [13].

Consider `COc1ccc(NC(=O)c2cccc(N3C(=O)C4CC=C(C)CC4C3=O)c2)c(OC)c1` (centres undefined), for which the outcome in assay [1], in [2], in [3], in assay [4], in [6] and in assay [7] was inactive. The outcome in [8], in assay [9], in assay [10], in assay [11], in [12] and in assay [13] was inactive. Moreover, the result in assay [14], in [15] and in [16] was inactive. The inhibition in assay [5] was 75% (active).

For the molecule `COc1ccc(CN2CCN(Cc3ccc(C(F)(F)F)cc3)CC2)c(OC)c1`, the result in assay [1], in assay [2], in assay [3], in [4], in assay [7] and in [8] was inactive. Besides, the molecule was classed as inactive in assay [9], in [10], in assay [11], in assay [12], in assay [14] and in [15]. In addition, the outcome in assay [16] was inactive. For the same molecule, the inhibition in assay [5] was 95% (active); in [6], 41% (active); in assay [13], 23% (active).

In the case of `CCCN(c1nc(C)cc(OC)n1)S(=O)(=O)c1ccccc1`, the outcome in assay [1], in [2], in assay [3], in assay [4], in [6] and in [7] was inactive. The outcome in [8], in assay [9], in [10], in assay [11], in assay [12] and in assay [14] was inactive. Moreover, the result in [15] and in [16] was inactive. Also, the figures for the inhibition in assay [5] and in assay [13] were 59% (active) and 25.2% (active), respectively.

For the molecule `CSCCNC(=O)c1ccc(OC2CCN(CCc3ccccc3)CC2)cc1`, the result in [1], in assay [2], in assay [3], in [4], in [5] and in assay [7] was inactive. Also, the outcome in assay [8], in [9], in assay [10], in [11], in [12] and in [13] was inactive. For the same molecule, the result in assay [14], in assay [15] and in assay [16] was inactive. Moreover, the inhibition in assay [6] was 65% (active).

For `Cc1ccc(NC(=O)c2cc(N3C(=O)C=CC3=O)ccc2N2CCOCC2)cc1`, the result in assay [1], in assay [2], in assay [3], in assay [4], in assay [7] and in assay [8] was inactive. The result in assay [9], in assay [10], in assay [11], in assay [12], in assay [14] and in assay [15] was inactive. Moreover, the result in [16] was inactive. Further, the values for the inhibition in assay [5], in [6] and in assay [13] were 91% (active), 38% (active) and 34.6% (active), respectively.
